Laboratory results: the supplement of paper PMC10849652
Targets with a hit are over-represented here; the source holds about 8,800 in all. About 0.5% of all pairs of compound and target were hits.

compound: C1COCCN1CCN2C3=CC=CC=C3N=C2NC(=O)C4=CC(=CC=C4)[N+](=O)[O-] [IRAK-1-4 Inhibitor I]; assay: log2 fold change, soluble protein after heating vs DMSO (PISA); higher = thermal stabilisation; K562 lysate, 10 uM; active = over 0.2 and 3.5 SD of the protein, either way, in both replicates (recomputed)
Method in brief: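 A 30 min treatment with 10 μM compound was applied to crude K562 extract at 1 mg/mL protein in PBS pH 7.4 with 1 mM MgCl2. Heating for 3 min spanned 48°C-58°C, after which aliquots were pooled, adjusted to 0.5% NP-40 at 4°C and spun at 21,000xg for 90 min. TMTpro 16plex LC-MS/MS of the supernatant, with channel sums equalised, gave values recorded as log-two fold change in thermal stability against solvent controls, from duplicates.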

Sequence of UniProt Q16186 (Q16186 whole entry, looked up): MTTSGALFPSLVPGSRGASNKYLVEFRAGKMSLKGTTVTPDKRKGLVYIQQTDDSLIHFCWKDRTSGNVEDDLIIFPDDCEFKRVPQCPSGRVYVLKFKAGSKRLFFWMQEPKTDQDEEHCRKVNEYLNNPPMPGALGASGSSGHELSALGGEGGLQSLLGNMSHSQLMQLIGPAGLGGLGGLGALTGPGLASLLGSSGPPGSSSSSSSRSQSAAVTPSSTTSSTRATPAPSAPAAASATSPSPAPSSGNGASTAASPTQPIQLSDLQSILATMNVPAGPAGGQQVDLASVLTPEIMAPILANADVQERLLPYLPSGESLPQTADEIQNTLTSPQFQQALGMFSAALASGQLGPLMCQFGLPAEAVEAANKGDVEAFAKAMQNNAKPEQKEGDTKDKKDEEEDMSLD
Sequence of UniProt P42684 (P42684 whole entry, looked up): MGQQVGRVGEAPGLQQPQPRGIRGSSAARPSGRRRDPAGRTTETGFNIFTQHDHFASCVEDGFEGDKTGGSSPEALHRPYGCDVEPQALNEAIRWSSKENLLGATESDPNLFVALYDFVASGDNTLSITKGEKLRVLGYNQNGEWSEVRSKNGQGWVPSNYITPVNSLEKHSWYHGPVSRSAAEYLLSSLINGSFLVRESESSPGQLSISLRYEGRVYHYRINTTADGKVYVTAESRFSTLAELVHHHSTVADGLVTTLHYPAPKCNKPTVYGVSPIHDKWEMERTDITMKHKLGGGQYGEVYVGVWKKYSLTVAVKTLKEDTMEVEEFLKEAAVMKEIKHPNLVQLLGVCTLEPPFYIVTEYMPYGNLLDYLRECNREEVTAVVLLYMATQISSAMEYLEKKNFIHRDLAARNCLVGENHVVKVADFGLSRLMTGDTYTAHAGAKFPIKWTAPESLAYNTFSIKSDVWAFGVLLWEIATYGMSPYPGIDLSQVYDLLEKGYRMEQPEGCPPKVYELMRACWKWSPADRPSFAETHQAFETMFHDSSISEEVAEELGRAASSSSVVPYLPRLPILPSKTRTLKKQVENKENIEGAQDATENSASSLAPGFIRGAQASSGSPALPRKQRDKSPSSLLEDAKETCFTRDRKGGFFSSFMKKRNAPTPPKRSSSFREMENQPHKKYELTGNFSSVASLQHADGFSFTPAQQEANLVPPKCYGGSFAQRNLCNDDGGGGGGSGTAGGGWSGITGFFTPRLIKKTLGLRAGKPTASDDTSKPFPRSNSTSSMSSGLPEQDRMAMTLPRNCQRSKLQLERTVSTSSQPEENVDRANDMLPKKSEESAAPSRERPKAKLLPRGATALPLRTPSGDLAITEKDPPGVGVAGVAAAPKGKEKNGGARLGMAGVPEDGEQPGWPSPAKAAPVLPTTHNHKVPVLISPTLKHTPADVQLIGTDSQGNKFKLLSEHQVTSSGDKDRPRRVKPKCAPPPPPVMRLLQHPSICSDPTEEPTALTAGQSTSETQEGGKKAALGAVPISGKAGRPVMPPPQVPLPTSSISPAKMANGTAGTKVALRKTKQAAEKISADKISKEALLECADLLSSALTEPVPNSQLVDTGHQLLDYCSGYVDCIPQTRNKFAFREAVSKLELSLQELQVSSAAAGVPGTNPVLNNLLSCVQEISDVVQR
Sequence of UniProt P35611 (P35611 whole entry, looked up): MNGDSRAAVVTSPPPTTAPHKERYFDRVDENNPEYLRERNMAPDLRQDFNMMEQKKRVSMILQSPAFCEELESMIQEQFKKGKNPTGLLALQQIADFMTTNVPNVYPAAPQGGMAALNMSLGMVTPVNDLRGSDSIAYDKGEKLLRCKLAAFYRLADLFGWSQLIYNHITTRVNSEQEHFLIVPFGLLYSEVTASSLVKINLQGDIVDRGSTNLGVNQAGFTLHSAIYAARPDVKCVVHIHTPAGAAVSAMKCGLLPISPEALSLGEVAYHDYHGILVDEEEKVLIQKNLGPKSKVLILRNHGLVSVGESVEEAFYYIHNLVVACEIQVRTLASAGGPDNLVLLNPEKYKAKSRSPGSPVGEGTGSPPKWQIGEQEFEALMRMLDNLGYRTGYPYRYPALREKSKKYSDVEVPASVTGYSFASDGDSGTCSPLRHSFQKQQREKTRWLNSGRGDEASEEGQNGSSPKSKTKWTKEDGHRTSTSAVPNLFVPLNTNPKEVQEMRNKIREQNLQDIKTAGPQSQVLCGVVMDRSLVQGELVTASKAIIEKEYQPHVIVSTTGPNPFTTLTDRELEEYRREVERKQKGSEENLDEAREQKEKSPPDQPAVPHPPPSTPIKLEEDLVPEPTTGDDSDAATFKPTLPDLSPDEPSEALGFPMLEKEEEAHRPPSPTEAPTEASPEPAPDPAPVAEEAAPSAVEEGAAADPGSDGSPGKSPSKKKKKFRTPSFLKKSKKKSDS
Sequence of UniProt P33121 (P33121 whole entry, looked up): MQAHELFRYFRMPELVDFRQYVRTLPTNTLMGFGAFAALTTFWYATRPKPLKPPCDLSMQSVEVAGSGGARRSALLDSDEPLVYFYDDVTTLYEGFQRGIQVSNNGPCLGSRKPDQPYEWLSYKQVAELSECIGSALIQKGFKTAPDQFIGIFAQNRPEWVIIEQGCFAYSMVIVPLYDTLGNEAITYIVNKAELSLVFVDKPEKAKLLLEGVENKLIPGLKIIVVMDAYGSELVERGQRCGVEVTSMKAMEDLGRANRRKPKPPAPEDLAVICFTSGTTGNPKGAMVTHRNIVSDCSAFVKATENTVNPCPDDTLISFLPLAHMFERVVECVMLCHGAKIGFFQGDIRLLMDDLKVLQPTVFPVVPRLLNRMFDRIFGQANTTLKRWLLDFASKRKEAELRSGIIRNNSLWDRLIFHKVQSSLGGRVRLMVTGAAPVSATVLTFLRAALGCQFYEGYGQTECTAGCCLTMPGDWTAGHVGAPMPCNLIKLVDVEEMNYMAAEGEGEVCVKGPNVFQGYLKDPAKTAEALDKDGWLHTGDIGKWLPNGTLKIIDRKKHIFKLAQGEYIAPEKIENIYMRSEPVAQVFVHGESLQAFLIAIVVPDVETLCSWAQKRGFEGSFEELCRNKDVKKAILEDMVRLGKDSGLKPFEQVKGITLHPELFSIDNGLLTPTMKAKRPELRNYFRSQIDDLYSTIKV
Sequence of UniProt P28288 (P28288 whole entry, looked up): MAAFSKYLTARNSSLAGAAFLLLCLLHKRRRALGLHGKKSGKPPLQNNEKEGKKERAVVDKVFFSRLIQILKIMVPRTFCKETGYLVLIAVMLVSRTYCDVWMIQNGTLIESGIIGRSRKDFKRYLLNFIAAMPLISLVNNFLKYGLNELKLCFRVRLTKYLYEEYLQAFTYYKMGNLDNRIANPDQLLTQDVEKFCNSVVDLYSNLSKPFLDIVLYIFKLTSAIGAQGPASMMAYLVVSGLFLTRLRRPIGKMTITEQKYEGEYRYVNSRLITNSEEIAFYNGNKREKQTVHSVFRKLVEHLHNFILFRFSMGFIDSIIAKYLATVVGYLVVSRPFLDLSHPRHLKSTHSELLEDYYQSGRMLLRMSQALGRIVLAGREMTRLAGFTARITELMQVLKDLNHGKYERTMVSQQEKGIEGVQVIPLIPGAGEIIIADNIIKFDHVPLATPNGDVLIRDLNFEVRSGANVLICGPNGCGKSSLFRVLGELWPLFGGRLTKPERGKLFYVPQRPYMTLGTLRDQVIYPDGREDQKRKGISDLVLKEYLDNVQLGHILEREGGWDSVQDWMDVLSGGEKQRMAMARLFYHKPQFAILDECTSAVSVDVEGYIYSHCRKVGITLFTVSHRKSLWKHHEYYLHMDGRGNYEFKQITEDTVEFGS
Sequence of UniProt Q9BTT0 (Q9BTT0 whole entry, looked up): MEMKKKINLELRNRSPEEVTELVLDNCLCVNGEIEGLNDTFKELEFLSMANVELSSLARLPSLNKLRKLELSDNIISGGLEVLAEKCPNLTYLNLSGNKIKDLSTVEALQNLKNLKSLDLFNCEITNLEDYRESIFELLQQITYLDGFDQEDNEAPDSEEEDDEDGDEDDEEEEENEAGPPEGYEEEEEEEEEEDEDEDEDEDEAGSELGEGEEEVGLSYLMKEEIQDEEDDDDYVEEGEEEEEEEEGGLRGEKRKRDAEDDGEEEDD
Sequence of UniProt O75843 (O75843 whole entry, looked up): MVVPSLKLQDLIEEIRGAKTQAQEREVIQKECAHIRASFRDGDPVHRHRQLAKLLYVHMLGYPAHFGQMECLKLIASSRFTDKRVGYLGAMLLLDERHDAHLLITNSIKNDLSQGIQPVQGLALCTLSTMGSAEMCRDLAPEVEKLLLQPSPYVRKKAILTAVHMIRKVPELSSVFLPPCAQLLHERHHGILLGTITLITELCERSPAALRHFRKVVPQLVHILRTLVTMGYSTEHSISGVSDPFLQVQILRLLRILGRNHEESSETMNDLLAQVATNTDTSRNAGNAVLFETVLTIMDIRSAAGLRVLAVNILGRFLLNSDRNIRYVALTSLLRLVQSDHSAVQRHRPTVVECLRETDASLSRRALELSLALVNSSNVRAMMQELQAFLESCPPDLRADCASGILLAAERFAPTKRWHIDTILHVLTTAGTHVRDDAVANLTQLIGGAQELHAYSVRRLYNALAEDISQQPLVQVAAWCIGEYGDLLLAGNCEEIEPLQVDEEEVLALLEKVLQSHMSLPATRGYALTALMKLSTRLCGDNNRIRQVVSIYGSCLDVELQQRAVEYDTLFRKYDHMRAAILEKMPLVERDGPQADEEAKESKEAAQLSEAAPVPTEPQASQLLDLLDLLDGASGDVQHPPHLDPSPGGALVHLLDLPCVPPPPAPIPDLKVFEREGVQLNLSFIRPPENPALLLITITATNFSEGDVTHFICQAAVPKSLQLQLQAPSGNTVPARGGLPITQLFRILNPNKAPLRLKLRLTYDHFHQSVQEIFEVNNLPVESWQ
Sequence of UniProt P27144 (P27144 whole entry, looked up): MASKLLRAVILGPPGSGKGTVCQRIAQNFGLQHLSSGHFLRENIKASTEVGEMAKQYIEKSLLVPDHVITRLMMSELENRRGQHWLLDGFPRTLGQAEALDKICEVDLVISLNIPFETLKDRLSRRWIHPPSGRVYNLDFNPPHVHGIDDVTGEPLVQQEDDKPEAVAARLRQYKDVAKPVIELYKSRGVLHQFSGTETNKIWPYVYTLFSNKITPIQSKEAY

log2 fold change, inactive:
ADRM1 (UniProt Q16186) 0.026
ADD1 isoform 3 (UniProt P35611) -0.021
AGGF1 (UniProt Q8N302) 0.023
ANKRD40 (UniProt Q6AI12) -0.091
AIMP1 isoform 2 (UniProt Q12904) 0.01
AMPD3 isoform 4 (UniProt Q01432) 0.015
AGTPBP1 (UniProt Q9UPW5) 0.022
AIFM2 (UniProt Q9BRQ8) -0.01
ARL1 (UniProt P40616) 0.053
ACSL1 (UniProt P33121) 0.022
ACTBL2 (UniProt Q562R1) -0.006
ALG13 (UniProt Q9NP73) -0.02
AGPS (UniProt O00116) 0.023
ARL15 (UniProt Q9NXU5) 0.038
ALDH2 (UniProt P05091) 0.003
ADAM17 (UniProt P78536) 0.04
ABCF2 isoform 2 (UniProt Q9UG63) -0.047
AK4 (UniProt P27144) -0.002
ABCD3 (UniProt P28288) -0.003
ADAMTS5 (UniProt Q9UNA0) 0.123
ABHD16A (UniProt O95870) -0.006
AGO4 (UniProt Q9HCK5) -0.009
ALDH1B1 (UniProt P30837) 0.038
ANXA5 (UniProt P08758) -0.03
ANKRD27 (UniProt Q96NW4) 0.014
AMMECR1 (UniProt Q9Y4X0) 0.002
AP1G2 (UniProt O75843) -0.007
ASPH (UniProt Q12797) -0.016
ABI1 isoform 9 (UniProt Q8IZP0) -0.021
ABL2 (UniProt P42684) -0.068
AMD1 (UniProt P17707) -0.036
ANKRD52 (UniProt Q8NB46) 0.051
ANP32E (UniProt Q9BTT0) 0.023
AKT1 (UniProt P31749) -0.005
ACAA1 (UniProt P09110) -0.006
AFF4 (UniProt Q9UHB7) -0.031
